{"source": "PubChem BioAssay AID1259370", "about": "(Center for Chemical Genomics, University of Michigan, 2018)", "note": "Out of some 94,000 compounds screened, about 680 (0.72%) were called active. Many of the other results were omitted from the sample, so actives are more common in it than they were. Unmarked numbers belong to inactive results. Cut-off read from the data, not from the text of the source: active = z-score above about 3.2; inactive = the rest."}
{"biological_target": "M-phase inducer phosphatase 2 (Homo sapiens) + Cyclin-dependent kinase 2 (Homo sapiens) + Cyclin-A2 (Homo sapiens) (UniProt P30305+P24941+P20248)", "assay": "primary biochemical HTRF screen for inhibition of M-phase inducer phosphatase 2 binding to cyclin-dependent kinase 2/cyclin A (AID 1259370)", "conditions": "HTRF CDC25B-CDK2/CyclinA binding, anti-His/anti-Flag; active compounds read high"}
{"smiles": "CC(C)CCNC(=O)C1CCC(CNc2c(N3CCC(C)CC3)c(=O)c2=O)CC1", "note": "(stereo unspecified)", "z-score": -0.9}
{"smiles": "Cc1nc2ncnn2c(Sc2ccc(N)cc2)c1C", "z-score": 3.58}
{"smiles": "CC(C)(C)c1cn2c3ccccc3n(CCN3CCOCC3)c2n1", "z-score": 0.1}
{"smiles": "Cc1nc2cc(NCc3ccccn3)ccc2n1C", "z-score": "14.6 (active)"}
{"smiles": "Cn1c(=O)c2c(ncn2CC(=O)NCC2CCCO2)n(C)c1=O", "note": "(stereo unspecified)", "z-score": -1.02}
{"smiles": "CC(C)c1ccc(C2c3c([nH][nH]c3=O)CC(C)(O)C2C(=O)OCc2ccccc2)cc1", "note": "(stereo unspecified)", "z-score": -1.98}
{"smiles": "N#CC1=C(N)OC2=C(C(=O)CCC2)C1c1cccc(O)c1", "note": "(stereo unspecified)", "z-score": -0.34}
{"smiles": "Cc1ccc(Cn2c(=O)c(C#N)cc3c(=O)n4ccccc4nc32)cc1", "z-score": -2.86}
{"smiles": "CCOC(=O)C1=C(C)NC2=C(C(=O)CC(c3cccs3)C2)C1c1cc(Br)ccc1F", "note": "(stereo unspecified)", "z-score": -0.66}
{"smiles": "O=c1c2cccnc2n(Cc2ccc(F)cc2)c(=O)n1Cc1ccco1", "z-score": 0.9}
{"smiles": "CC(c1ccccc1)N1CSC2=C(C#N)C(c3ccc(Cl)cc3)CC(=O)N2C1", "note": "(stereo unspecified)", "z-score": 1.37}
{"smiles": "Cc1ccc2oc(-c3ccc(C)c(N)c3)nc2c1", "z-score": -1.15}
{"smiles": "CCOc1ccc(N2CSC3=C(C#N)C(c4ccc(SC)cc4)CC(=O)N3C2)cc1", "note": "(stereo unspecified)", "z-score": "6.74 (active)"}
{"smiles": "Cc1cc(C)cc(NS(=O)(=O)c2ccc3c(c2)n(C)c(=O)n3C)c1", "z-score": -1.42}
{"smiles": "COc1ccc(C2CC(=O)c3cc(-c4nc(-c5ccc(F)cc5)cs4)c(=O)[nH]c3C2)cc1", "note": "(stereo unspecified)", "z-score": -1.13}
{"smiles": "O=C1c2ccc3c4c(ccc(c24)C(=O)N1c1ccccc1)C(=O)N(c1ccccc1)C3=O", "z-score": -2.52}
{"smiles": "Cc1ccc(-c2nnc(C3CCN(S(=O)(=O)c4c(C)cc(C)cc4C)CC3)o2)cc1", "z-score": 0.05}
{"smiles": "CCc1cccc(-n2nnc(S(=O)(=O)c3ccc(C)cc3)c2C)c1", "z-score": -0.89}
{"smiles": "O=C(/C=C/c1ccc(Cl)cc1)Nc1ccc(-c2nc3ccccc3o2)c(O)c1", "z-score": -2.66}
{"smiles": "C=CCOc1cccc(C2c3c(oc4ccc(Cl)cc4c3=O)C(=O)N2CCCN2CCOCC2)c1", "note": "(stereo unspecified)", "z-score": -1.86}
{"smiles": "C#CCSc1nc2c(c(=O)[nH]1)C(c1ccc(OCCCC)cc1)CC(=O)N2", "note": "(stereo unspecified)", "z-score": -1.04}
{"smiles": "C=CCN(c1ccccc1)S(=O)(=O)c1cc(Br)cc2c1N(C(C)=O)C(C)C2", "note": "(stereo unspecified)", "z-score": 0.27}
{"smiles": "CCOc1ccc(C2CC(=O)N3CN(c4ccc(OC)cc4OC)CSC3=C2C#N)cc1OC", "note": "(stereo unspecified)", "z-score": "3.34 (active)"}
{"smiles": "CCOc1ccc(-c2cc(O)cc3sc(=O)oc23)cc1", "z-score": -1.8}
{"smiles": "Cc1nc2ccccc2nc1NO", "z-score": 1.05}
{"smiles": "CC(C)Cc1c(O)nc(SCC(=O)NCc2ccco2)[nH]c1=O", "z-score": 0.23}
{"smiles": "O=C(COc1ccc(Cl)cc1)Oc1ccc2ccccc2c1", "z-score": -1.03}
{"smiles": "O=C(Nc1ccc(F)cc1)N1CCC(n2c(=O)[nH]c3ccccc32)CC1", "z-score": -3.87}
{"smiles": "O=C(O)c1ccc2nc(-c3ccccc3)[nH]c2c1", "z-score": -1.66}
{"smiles": "COC(=O)c1ccc2snnc2c1", "z-score": -0.98}
{"smiles": "CCSc1nc(-c2ccc(Cl)cc2)c(C#N)c(=O)[nH]1", "z-score": -0.88}
{"smiles": "O=S(=O)(NCc1ccccc1)c1ccc(-c2ccc(S(=O)(=O)NCc3ccccc3)cc2)cc1", "z-score": -0.47}
{"smiles": "N#Cc1c(-c2ccco2)cc(-c2ccc(Br)cc2)nc1N", "z-score": -0.1}
{"smiles": "CCOc1ccccc1Nc1nc2ccc(Cl)cc2n2nnnc12", "z-score": -2.08}
{"smiles": "CCn1c(COC)nc2ccccc21", "z-score": -0.64}
{"smiles": "COc1ccc(S(=O)(=O)NC(C)c2nc(-c3ccc(C)cc3)no2)cc1", "note": "(stereo unspecified)", "z-score": -1.34}
{"smiles": "COc1cc(C2CC(=O)Nc3c2cc(Br)c2ccccc32)ccc1O", "note": "(stereo unspecified)", "z-score": -0.73}
{"smiles": "Cc1ccccc1-c1noc(-c2ccc(F)cc2)n1", "z-score": -0.49}
{"smiles": "COC(=O)c1sc(=S)n(-c2ccc(Cl)cc2)c1C", "z-score": -0.46}
{"smiles": "Fc1ccc(C(Nc2ccccc2)c2nnc(-c3ccccc3)o2)cc1", "note": "(stereo unspecified)", "z-score": 0.64}
{"smiles": "Cc1cc(C(=O)O)c2cc(Br)ccc2n1", "z-score": -1.02}
{"smiles": "CCCc1nc2sc3c(OCC)ncnc3c2c2c1COC(C)(C)C2", "z-score": 0.03}
{"smiles": "COc1ccc(N2C(=O)CSC2c2cc(Br)ccc2OC)cc1", "note": "(stereo unspecified)", "z-score": -0.41}
{"smiles": "CCOC(=O)N1CCN(S(=O)(=O)c2ccc(-n3cnnn3)cc2)CC1", "z-score": -0.58}
{"smiles": "CCOCCOC(=O)C1=C(C)NC2=C(C(=O)CCC2)C1c1ccc(OC(C)=O)cc1", "note": "(stereo unspecified)", "z-score": -0.12}
{"smiles": "Cc1cc(OCC(=O)Oc2ccc(-n3cnnn3)cc2)cc(C)c1Cl", "z-score": 0}
{"smiles": "O=C(/C=C/c1cccc([N+](=O)[O-])c1)Nc1ccc(O)c(-c2nc3ccccc3o2)c1", "z-score": -3.5}
{"smiles": "O=C(Nc1ccccc1)N1CCN(Cc2ccccc2)CC1", "z-score": 4.1}
{"smiles": "Clc1ccc(N2CCCC2)nn1", "z-score": 0.42}
{"smiles": "COC(=O)C1=C(C)NC2=C(C(=O)c3ccccc32)C1c1ccc(OC)cc1", "note": "(stereo unspecified)", "z-score": 1.16}
{"smiles": "C#CCSc1nc2c(c(=O)[nH]1)C(c1ccc(O)c(O)c1)CC(=O)N2", "note": "(stereo unspecified)", "z-score": "19 (active)"}
{"smiles": "COC(=O)C1=C(OC(=O)COc2ccccc2)c2ccccc2S(=O)(=O)N1C", "z-score": -1.66}
{"smiles": "C=CCN(Cc1nc(-c2ccc(C)cc2)no1)S(=O)(=O)c1ccc(Br)cc1", "z-score": -1.17}
{"smiles": "CCOC(=O)N1CCN(c2c(NCCN3CCN(c4cccc(Cl)c4)CC3)c(=O)c2=O)CC1", "z-score": -2.84}
{"smiles": "COc1ccc(OC)c(C2CC(=O)N3CN(Cc4ccco4)CSC3=C2C#N)c1", "note": "(stereo unspecified)", "z-score": -3.58}
{"smiles": "O=C1CCCN1CCCn1c(=O)[nH]c2ccccc2c1=O", "z-score": -0.94}
{"smiles": "CCOC(=O)Cc1nnc2c(Nc3cccc(Br)c3)nc3nonc3n12", "z-score": -0.4}
{"smiles": "CCCc1c(C)nc2ncnn2c1Nc1ccc(CC)cc1", "z-score": -2.22}
{"smiles": "COc1ccc(C(=O)Oc2ccc3c(C)cc(=O)oc3c2C(C)=O)cc1OC", "z-score": 4.76}
{"smiles": "COc1cccc(CNCc2ccc3c(c2)OCO3)c1", "z-score": 2.98}
{"smiles": "CN1CCN(c2cc(NCCCC(=O)O)c3c4c(onc24)-c2ccccc2C3=O)CC1", "z-score": 0.14}
{"smiles": "COc1ccc(N2CSC3=C(C#N)C(c4cccc(Br)c4)CC(=O)N3C2)cc1", "note": "(stereo unspecified)", "z-score": "4.67 (active)"}
{"smiles": "Cc1nc2sc(C(c3cccc(Cl)c3)N3CCN(c4ccccc4)CC3)c(O)n2n1", "note": "(stereo unspecified)", "z-score": -0.28}
{"smiles": "CCOC(=O)c1c(C)n(C)c2cc3c(cc12)OC(=O)C3(O)C(F)(F)F", "note": "(stereo unspecified)", "z-score": -2.18}
{"smiles": "CCOC(=O)C1=C(C)NC2=C(C(=O)c3ccccc32)C1c1cccc(F)c1", "note": "(stereo unspecified)", "z-score": -1.68}
{"smiles": "Cc1ccc(C)c(C(=O)CSc2n[nH]c(-c3ccco3)n2)c1", "z-score": "8.74 (active)"}
{"smiles": "CCOC(=O)CNC(=O)N1CCCC1c1ccco1", "note": "(stereo unspecified)", "z-score": -1.79}
{"smiles": "C=CCOc1ccc(C2C3=C(CCCC3=O)NC3=C2C(=O)CCC3)cc1", "z-score": "15.9 (active)"}
{"smiles": "COc1ccc(S(=O)(=O)N(C(=O)c2ccncc2)c2ccc3oc(=O)sc3c2)cc1OC", "z-score": -3.46}
{"smiles": "CC(C)S(=O)(=O)c1cscc1N/C=C(/C#N)C(=O)c1cccs1", "z-score": "8.41 (active)"}
{"smiles": "CCCCCCn1c(C2CCCO2)nc2ccccc21", "note": "(stereo unspecified)", "z-score": -2.17}
{"smiles": "CCOC(=O)N1CCC(c2cc(=O)n(-c3ccccc3)[nH]2)CC1", "z-score": "7.05 (active)"}
{"smiles": "Cc1ccc(S(=O)(=O)c2nc(S(=O)(=O)c3ccccc3)sc2NCc2ccccn2)cc1", "z-score": 0.49}
{"smiles": "CCCCN(Cc1ccco1)C(=O)Cn1ncc2c1-c1cc(C)ccc1OC2", "z-score": -2.75}
{"smiles": "CCOC(=O)c1c(CN(CC)CC)n(C)c2cc(Br)c(OC)cc12", "z-score": -0.02}
{"smiles": "COc1ccc(C(=O)CC2(O)C(=O)N(C(C)C)c3ccccc32)c(OC)c1", "note": "(stereo unspecified)", "z-score": -1}
{"smiles": "COc1ccccc1N1C(=O)C2C(c3ccccc3C)OC3(C(=O)c4ccccc4C3=O)C2C1=O", "note": "(stereo unspecified)", "z-score": 0.1}
{"smiles": "CC1CCCC(NC(=O)c2cc3c(s2)-c2ccccc2OC3)C1C", "note": "(stereo unspecified)", "z-score": -0.62}
{"smiles": "c1cc(CNCc2ccc3c(c2)OCO3)ccn1", "z-score": -0.83}
{"smiles": "Cc1c(C=O)c(=O)oc2c3c4c(cc12)CCCN4CCC3", "z-score": "16.4 (active)"}
{"smiles": "O=C(O)C1C2CCC(O2)C1C(=O)N1CCN(c2ccccc2)CC1", "note": "(stereo unspecified)", "z-score": -0.45}
{"smiles": "CCOC(=O)c1c(N)sc2c1CCN(C(C)=O)C2", "z-score": -2.08}
{"smiles": "CCC(C)NC(=O)C1=CC(c2cccs2)=NS(=O)(=O)N1C", "note": "(stereo unspecified)", "z-score": -1.72}
{"smiles": "CCC(C)N(CCNC(=O)Nc1cn(C)c(=O)c2ccccc12)Cc1ccco1", "note": "(stereo unspecified)", "z-score": "12.3 (active)"}
{"smiles": "CC1=Nc2ccccc2-c2nnc(SCc3ccccc3F)nc2O1", "z-score": -1.63}
{"smiles": "Cc1ccc2nc(C3=C(O)CN(c4cc(Cl)ccc4C)C3=N)[nH]c2c1", "z-score": -2.12}
{"smiles": "COc1ccccc1-c1nnc(SCc2ccc(F)cc2)o1", "z-score": 1.82}
{"smiles": "Cc1ccc2oc(-c3cccc(N4C(=O)c5cccnc5C4=O)c3)nc2c1", "z-score": "16 (active)"}
{"smiles": "Cc1cc(C)c2c(n1)nn1c(C)c(CCC(=O)NCCCN3CCCC3=O)c(C)nc21", "z-score": -0.15}
{"smiles": "CCCCc1c(O)nc(SCC(=O)NCc2ccco2)[nH]c1=O", "z-score": "4.39 (active)"}
{"smiles": "N#Cc1c(-c2ccccc2)nc(SCCCCOc2ccc(Cl)cc2)[nH]c1=O", "z-score": "4.75 (active)"}
{"smiles": "O=C(NC1CCc2ccccc21)c1cc2c(s1)CCC2", "note": "(stereo unspecified)", "z-score": -1.04}
{"smiles": "N=C1C(c2nc3ccccc3[nH]2)=C(O)CN1c1ccc(Oc2ccccc2)cc1", "z-score": 1.4}
{"smiles": "CC1=C(c2cccc(Br)c2)S(=O)(=O)N=C1Nc1ccccc1C", "z-score": -2.29}
{"smiles": "O=C(CSc1ccc(-c2cccs2)nn1)N1CCCc2ccccc21", "z-score": -0.97}
{"smiles": "CC1=C(C(N)=O)C(c2cccc(O)c2)n2nc(SCc3ccccc3F)nc2N1", "note": "(stereo unspecified)", "z-score": -0.38}
